Rows were chosen to be rich in hits. Some 4.7% of all compounds tested hit in one or more screens of this group.
GDH-TPI counter = GDH-TPI coupling enzyme inhibitors, primary screen, artefact control for M. tuberculosis FBA inhibitor project, biochemical, absorbance, full deck | GDH-TPI coupled enzyme counterscreen, NADH absorbance | inhibition, % at 4.8 µM | 360,000 tested, 1.2% active | AID 588335, 2011;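 further: 0% = DMSO wells and 100% = wells lacking the enzyme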
RecA intein inh = Mtb RecA intein splicing inhibitors, primary screen, biochemical, fluorescence, HTS; Protein RecA (Mycobacterium tuberculosis (strain ATCC 25618 / H37Rv)), P9WHJ3; cell-free RecA intein splicing; inhibition, % (no concentration beside the values); 290,000 tested, 0.75% active; AID 2221, 2009; in the data active means inhibition above about 30%;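 further: 0% = vehicle wells and 100% = reference inhibitor control wells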
CCHF vOTU inh = CCHFV vOTU protease inhibitors, primary screen, biochemical, Pep-AMC substrate, fluorescence | Crimean-Congo hemorrhagic fever virus L polyprotein viral ovarian tumor (vOTU) protease … | inhibition, % at 11.5 µM | 370,000 tested, 0.55% active | AID 651958, 2012; further: 0% = vehicle wells with enzyme and 100% = no enzyme wells
VHR inh abs = VHR1 phosphatase inhibitors, primary screen, biochemical, absorbance, uHTS; Dual specificity protein phosphatase 3 (Homo sapiens), P51452; recombinant VHR phosphatase, pNPP absorbance; inhibition, % at 13.3 µM; 290,000 tested, 0.52% active; AID 1654, 2009; in the data active means inhibition above about 50%
Target sequence (P51452 whole entry, looked up): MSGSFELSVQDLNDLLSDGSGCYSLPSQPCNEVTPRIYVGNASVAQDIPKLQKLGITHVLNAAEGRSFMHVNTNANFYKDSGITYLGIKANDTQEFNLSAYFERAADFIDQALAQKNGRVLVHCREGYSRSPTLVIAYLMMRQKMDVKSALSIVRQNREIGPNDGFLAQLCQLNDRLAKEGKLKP
3CLpro inhibitor = SARS-CoV 3CLpro protease inhibitors, primary screen, biochemical, quenched FRET; AID 1706, 2009; recombinant SARS-CoV 3CLpro, quenched FRET peptide cleavage; 290,000 tested, 0.14% active; inhibition, % at 6 µM; in the data active means inhibition above about 12%
Mtb FBA inh = Mtb FBA enzyme inhibitors, primary screen, biochemical, fluorescence, strain H37Rv | Fructose-bisphosphate aldolase (Mycobacterium tuberculosis (strain ATCC 25618 / H37Rv)), … | purified M. tuberculosis FBA, fluorescence read-out | inhibition, % at 1 µM | 360,000 tested, 2.3% active | AID 588726, 2011; in the data active means inhibition above about 27%;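 further: 0% = vehicle and 100% = reference inhibitor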
Target sequence (P9WQA3 whole entry, looked up): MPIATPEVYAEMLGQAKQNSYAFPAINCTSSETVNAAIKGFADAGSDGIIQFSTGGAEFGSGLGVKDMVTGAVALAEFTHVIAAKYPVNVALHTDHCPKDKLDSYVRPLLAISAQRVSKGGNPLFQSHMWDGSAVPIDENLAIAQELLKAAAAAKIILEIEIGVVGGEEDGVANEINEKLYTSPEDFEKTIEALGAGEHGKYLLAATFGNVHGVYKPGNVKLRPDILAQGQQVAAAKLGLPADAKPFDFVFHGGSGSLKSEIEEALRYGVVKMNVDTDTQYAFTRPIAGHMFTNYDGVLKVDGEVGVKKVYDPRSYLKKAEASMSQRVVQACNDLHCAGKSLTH
* hit, by the source's call; i = inactive; nt = no result given; + = active, no number. Unless noted, no stated cut-off is given here; in the data, active means inhibition above about 30%; inactive means the rest.

SMILES	GDH-TPI counter	RecA intein inh	CCHF vOTU inh	VHR inh abs	3CLpro inhibitor	Mtb FBA inh
CN(Cc1ccc(Cl)s1)C(=O)CCl	-9	43*	2	13	4	-4
O=C(/C=C/c1ccccc1)NNC(=O)c1cccs1	8	-7	-18	7	1	0
c1ccc(-c2nc3ccccc3[nH]2)cc1	4	-2	-3	25	-6	11
Cc1nn(-c2ccccc2)c2nc(N)c(C(N)=O)cc12	20	0	-59	13	-2	71*
CCN(CC)S(=O)(=O)c1ccc(N/N=C(\C)c2ccncc2)c([N+](=O)[O-])c1	1	0	6	17	-3	0
NS(=O)(=O)c1ccc(NC(=O)/C=C/c2cccs2)cc1	72*	-1	13	15	-3	0
Cc1cccc(OCC(=O)Nc2ccc3c(c2)nc(CCN2CCN(c4ccccn4)CC2)n3C)c1	-2	3	-10	24	-3	2
O=C(O)c1cccc(-c2ccc(/C=N/NC(=O)c3cccnc3)o2)c1	57*	-5	-10	-2	2	23
Cc1cc(Cl)ccc1C(O)c1ncc(-c2ccc(C(F)(F)F)cc2)[nH]1 (stereo unspecified)	4	nt	13	nt	nt	-3
Cn1nc(-c2ccc(Cl)cc2)c2cc(C(=O)N3CCOCC3)sc21	19	-1	-2	-31	3	4
CN(C)CCNc1nc(-c2ccccc2F)c2sccc2n1	17	nt	-10	nt	nt	17
O=C1c2c(O)cc(O)cc2O[C@H](c2ccc(O)cc2)[C@H]1O	18	-4	11	nt	nt	0
Cc1ccc(NC(=O)C2CC2c2ccccc2)c([N+](=O)[O-])c1 (stereo unspecified)	7	5	-1	-6	-1	-2
CC(=O)c1ccc(Sc2nnnn2-c2ccccc2)c([N+](=O)[O-])c1	11	31*	-5	-2	1	-2
COc1cc2c[n+](C)c3c4ccccc4ccc3c2cc1OC	20	nt	-94	nt	nt	120*
CC(C)(C)c1ccc(C(=O)Cn2cnnc2C#N)cc1	4	34*	-2	14	-1	1
C[C@H]1COC(=O)[C@@H](CC(=O)OC(C)(C)C)C/C=C\C[C@H](CC(=O)NCCO)C(=O)N1	-6	nt	-2	nt	nt	1
CN1c2ccccc2-c2nc3ccccc3n2C1c1ccccn1 (stereo unspecified)	9	-85	-136	19	0	47*
O=C(CCCSc1nc(-c2ccco2)cc(C(F)(F)F)n1)NCC1CCCO1 (stereo unspecified)	33*	nt	-5	27	-2	0
COC(=O)c1cc(S(=O)(=O)N2CCN(c3cccc(C(F)(F)F)c3)CC2)cn1C	nt	nt	5	nt	nt	nt
Cc1cccc(CN2C(=O)CSc3ccc(C(=O)NC4CC4)cc32)c1	-8	5	4	15	1	-3
O=S(=O)(c1ccc(NC(=S)N/N=C/c2cccc(Oc3ccccc3)c2)cc1)N1CCOCC1	18	-2	-12	26	0	2
CNc1ccccc1C(=O)OC(C)C(=O)Nc1ccc(Cl)cn1 (stereo unspecified)	22	-8	-46	19	1	112*
O=C(Nc1cccnc1)c1ccc(Cl)c(S(=O)(=O)N2CCCC2)c1	-7	4	8	-3	6	1
O=S(=O)(c1ccc(Nc2ccc(-c3ccc4c(c3)OCCO4)nn2)cc1)N1CCCC1	34*	4	-4	35	1	1
SMILES	GDH-TPI counter	RecA intein inh	CCHF vOTU inh	VHR inh abs	3CLpro inhibitor	Mtb FBA inh
COc1cc(/C=N/NC(=O)c2cc[n+]([O-])cc2)cc(OC)c1OC	39*	2	2	56*	-1	-3
O=C(O)CC(C(=O)O)N1C(=O)/C(=C/C=C/c2ccco2)SC1=S (stereo unspecified)	11	-1	10	54*	3	-8
CCCN1CCN(C(=O)C2CCN(S(=O)(=O)c3c(C)noc3/C=C/c3ccc(C)cc3)CC2)CC1	32*	0	24	14	1	-2
Cc1c(C)c2c(OCC(=O)NCC3CCC(C(=O)O)CC3)cc3c(c2oc1=O)CCC(C)(C)O3 (stereo unspecified)	8	nt	-59	nt	nt	120*
Cc1ccc(C(O)c2nc3ccccc3n2C(C)C)cc1 (stereo unspecified)	-11	2	7	-11	-4	-1
CCCC(=O)NC1=C(N2CC2)C(=O)C(NC(=O)CCC)=C(N2CC2)C1=O	33*	nt	28	nt	nt	-2
Cc1onc(-c2c(F)cccc2Cl)c1C(O)c1ccc(F)cc1 (stereo unspecified)	-15	3	-6	9	2	-5
Cc1ccnc(NC(=O)c2ccc(COc3c(F)c(F)cc(F)c3F)o2)c1	-2	2	0	58*	-6	0
c1ccc(CN2c3ccccc3-c3nc4ccccc4n3C2c2ccccn2)cc1 (stereo unspecified)	5	9	-64	27	2	121*
O=C1/C(=C/c2ccccc2)N=C(N2CCOCC2)N1c1cccc(Cl)c1	32*	1	-8	40	-2	11
Cn1c(=O)[nH]c(=O)c2c1nc(N)n2Cc1ccccc1	2	-2	1	52*	-2	-1
COc1cc([N+](=O)[O-])cc(/C=N/NC(=O)C(C)Nc2ccccc2C)c1O (stereo unspecified)	11	6	7	-11	2	-12
Nc1nc(-c2ccc(Cl)cc2)c(S(=O)(=O)c2ccccc2)s1	7	3	12	26	5	-2
COCCOC(=O)c1c(N)n(Cc2ccc(OC)cc2)c2nc3ccccc3nc12	12	nt	-165	20	2	171*
O=C(N/N=C/c1ccc(O)cc1)c1cccc(N/N=C/c2ccc(O)cc2)c1	37*	1	5	6	-4	-1
O=c1[nH]c(N/N=C\c2ccc(F)cc2)nc2ccccc12	25	nt	-16	57*	-1	22
CC(C)NC(=O)CSc1c2c(nc3ccccc13)CCCC2	6	25	2	-5	0	2
CC(C)CN1C(=O)[C@]2(CC(=O)N(C)C2c2ccccc2)c2cc(-n3cc(CO)nn3)ccc21 (stereo partly specified)	nt	nt	20	nt	nt	nt
CCOC(=O)c1sc(NC(=O)CN2CC(C)OC(C)C2)nc1C (stereo unspecified)	9	-2	6	5	-1	0
COc1ccccc1N=c1oc2cc(O)ccc2cc1C(=O)NCC1CCCO1 (stereo unspecified)	23	-354	-219	3	7	+
O=C(Cn1c(/C=C/c2ccccc2)nc2ccccc21)Nc1ccc(F)cc1	19	-1	-18	51*	-4	22
COc1ccc(NC(=O)c2cc3c(-c4ccc(OC)c(OC)c4)nn(C)c3s2)cc1OC	38*	5	-10	-13	2	2
